Bioassay records: PubChem BioAssay, National Center for Advancing Translational Sciences (NCATS)
Only some compounds are listed: those with a hit (about 5.5% of all), similar ones and a draw of the others.
RORgamma inh: qHTS for inhibitors of ROR gamma transcriptional activity; Nuclear receptor ROR-gamma (Mus musculus), P51450; AID 2551, 2010; Potency, µM (highest dose often 53.6 µM), without a hit: at the top dose activity change, negative = inhibition, most hits filed as inhibitors; Drosophila S2 Gal4-RORgamma UAS-luciferase reporter, 20 h; 310,000 tested, 5.4% active; also: % is scaled to controls: 0 for no effect and ±100 for the full control effect; nearly all actives have a fitted effect of over 60% in size
Target sequence (P51450 whole entry, looked up, the tested form may be a part): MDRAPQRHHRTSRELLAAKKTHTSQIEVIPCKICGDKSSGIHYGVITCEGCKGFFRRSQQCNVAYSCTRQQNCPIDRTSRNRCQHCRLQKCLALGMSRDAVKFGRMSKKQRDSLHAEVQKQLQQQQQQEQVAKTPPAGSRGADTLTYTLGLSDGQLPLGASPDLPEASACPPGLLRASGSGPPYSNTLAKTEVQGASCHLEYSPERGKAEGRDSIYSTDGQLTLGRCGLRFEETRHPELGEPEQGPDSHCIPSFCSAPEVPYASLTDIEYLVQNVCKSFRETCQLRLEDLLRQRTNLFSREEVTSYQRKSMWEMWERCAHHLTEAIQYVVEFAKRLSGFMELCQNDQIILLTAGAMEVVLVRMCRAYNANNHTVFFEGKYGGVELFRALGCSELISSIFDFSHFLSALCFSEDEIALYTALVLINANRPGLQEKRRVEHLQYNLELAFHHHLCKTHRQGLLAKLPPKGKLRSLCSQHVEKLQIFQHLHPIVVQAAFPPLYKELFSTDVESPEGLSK
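Luciferase reporter read in Schneider cells carrying Gal4-RORγ (mouse) and UAS-Photinus luciferase; cells given compound 1 h before 700 uM copper sulfate induction, then incubated 20 h at ambient temperature.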
a7 integrin act: qHTS for Activators of Integrin-Mediated Alleviation for Muscular Dystrophy; alpha7betagal myoblasts, beta-gal FDG fluorescence, 48 h; Potency, µM (titrated, usually from 38.3 µM), inactives show at the top dose activation, actives largely listed as activators; 350,000 tested, 0.064% active; AID 624291, 2012;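 also: 100% = response of the positive control SU9516; nearly all actives have a fitted effect of over 60% in size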
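alpha7betagal+/- myoblasts (passage 13, 250/well) treated 48 h at 37C with compounds at 1:260 dilution of DMSO stock. Lysed, then beta-galactosidase activity read as FDG fluorescence (ex 480/em 540) after 30 min, with pre-read for autofluorescence.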
Chronic BCR inh: qHTS Assay to Find Inhibitors of Chronic Active B-Cell Receptor Signaling; Potency, µM (titrated, usually from 46.1 µM), inactives show top-dose activity change, negative = inhibition, actives largely listed as inhibitors; ABC-DLBCL IkBa-CBG/CBR reporter, luminescence ratio, 4 h; AID 493014, 2011; 340,000 tested, 0.05% active; active = well fitted inhibition curve with a large enough effect in the signal ratio, with a control signal flat, not every such curve was filed as active; inconclusive = small, poorly fitted or top-dose-only effect, or effect the other way, or a change in a side signal; the % refers to the signal ratio;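 also: plate controls were basal doxycycline-induced cells for no effect and cells given 10 µM MG132 for full effect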
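Compounds up to 46 uM were incubated four hours with TMD8 cells whose green CBG68 luciferase is fused to IkappaBalpha; red CBR luminescence normalised the signal, and concentration-effect curves were fitted to fusion, red and ratio data.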
Mito fusion yeast: qHTS Assay for Small Molecule Inhibitors of Mitochondrial Division or Activators of Mitochondrial Fusion. Potency, µM (titrated, usually from 46.1 µM), inactives show at the top dose growth rescue (activation), actives largely listed as activators. S. cerevisiae fusion-defective mutant growth rescue, CellTiterGlo 48 h. 320,000 tested, 0.23% active; also: % of control where 0% means no effect; nearly all actives have a fitted effect of over 45% in size
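Growth-rescue viability read-out: after 48 h at the non-permissive 37C in glycerol/ethanol YPEG, yeast mitochondrial fusion mutants are measured by CellTiterGlo luminescence; compounds (23 nl pinned per well) restoring growth score as division inhibitors or fusion activators.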
Gal4-VP16 FLuc: VP16 counterscreen qHTS for inhibitors of ROR gamma transcriptional activity; Drosophila S2 Gal4-VP16 UAS-luciferase, luminescence, 20 h; Potency, µM (series often up to 53.6 µM), inactives show at the highest dose activity, negative = inhibition, hits mostly inhibitors; 310,000 tested, 3.5% active;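 also: Gal4-VP16 expression switched on by copper sulfate through the metallothionein promoter; % is scaled to controls: 0 for no effect and ±100 for the full control effect; nearly all actives have a fitted effect of over 50% in size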
uPA surface inh: qHTS for Inhibitors of Cell Surface uPA Generation; cell surface uPA generation assay, qHTS; Potency, µM (top dose mostly 38.3 µM), without a hit: at the top dose activity change, negative = inhibition, hits mostly inhibitors; 330,000 tested, 0.31% active; AID 540303, 2011; active = well fitted inhibition curve with a large enough effect; inconclusive = small, poorly fitted or top-dose-only effect; inactive = no such curve, though single readings can be large or run the other way; tested in mouse RAW 264.7 cells; also: % is scaled to controls: 0 for no effect and ±100 for the full control effect; nearly all actives have a fitted effect of over 55% in size
An asterisk follows results filed as active; ? = inconclusive; . = no result given; [ ] = remark or other dose. Unless noted, calls follow the shape of the dose curve; as a rule, active = well fitted curve in the direction sought with a large enough effect; inconclusive = small, poorly fitted or top-dose-only effect, or another doubt; inactive = no such curve, though single readings can be large; an effect the other way counts as inactive or inconclusive. Potency is read from the fitted curve at half-maximal effect.

SMILES	RORgamma inh	a7 integrin act	Chronic BCR inh	Mito fusion yeast	Gal4-VP16 FLuc	uPA surface inh
Cc1ccccc1NS(=O)(=O)c1ccc(NS(=O)(=O)c2cccs2)cc1	?	-12%	4%	5%	9%	4%
COc1ccc2c(c1)NC(c1ccc(N(C)C)cc1)c1cccn1-2 (stereo not given)	13%	6%	-7%	8%	-2%	2%
Cc1cc(=O)n2[nH]c(N)c(N=Nc3ccccc3F)c2n1	10µM*	-12%	?	-3%	11%	-7%
Cc1nc(SCC(=O)NCc2ccco2)c2c(C)c(C)sc2n1	-25%	1%	?	-9%	22%	-4%
COc1ccc(C(=O)Nc2ccc(C(=O)N3CCOCC3)cc2)cc1OC	9%	-125%	7%	-5%	2%	-2%
COc1ccc(N/N=C(\C#N)C(N)=O)cc1	15%	10%	-14%	-6%	19%	2%
CCc1cccc(CC)c1NC(=S)NCCc1ccc(O)c(O)c1	13µM*	5%	?	4%	-14%	?
Cn1c(=O)c(/C=C/c2ccccc2)nc2ccccc21	?	-28%	-14%	13%	13%	0%
COc1ccccc1-c1cc(C(=O)N/N=C/C=C/c2ccccc2[N+](=O)[O-])c2ccccc2n1	8.9µM*	-25%	-22%	-1%	11µM*	1%
CN(C)C(=O)CSc1cccc2cccnc12	10µM*	-43%	?	-6%	?	-15%
Cc1ccc(-c2csc(N3CCN(c4cc5c(cc4Cl)nc(C(C)N)n5CCCO)CC3)n2)cc1 (stereo not given)	0%	8%	-2%	-8%	11%	10%
O=C(Cc1cccs1)Nc1ccccc1F	17%	-4%	-1%	5%	25%	4%
Cc1cc(C(F)(F)F)nn1Cc1n[nH]c(=S)n1-c1ccc(Cl)cc1	?	18%	?	-1%	?	-2%
S=C(NCc1cccs1)Nc1cccc(Cl)c1	20µM*	32%[7.66 µM]	?	9%	?	.
COc1ccc(OC)c2sc(NC(=O)CCS(=O)(=O)c3ccccc3)nc12	.	-29%	.	.	.	7.1µM*
C[Si](C)(C/C=C/CC[C@H](O)C1=CCCCC1=O)c1ccccc1	3%	.	.	.	-4%	.
N#Cc1ccc(C(=O)Nc2cc(C3CC3)nn2-c2ccccc2)cc1	.	-30%	4%	14%	.	8%
COc1ccc(-c2c(C)nn3c(C(F)(F)F)cc(C)nc23)cc1OC	.	.	-2%	-1%	.	.
c1ccc2c(c1)Sc1ccccc1N2CCN1CCCC1	21%	.	.	.	-1%	.
Cc1nn(-c2ccccc2)c2c1C1(C(=O)Nc3ccccc31)N1C(=N2)Sc2ccccc21 (stereo not given)	?	10%	-3%	18µM*	-6%	12%
O=C1C=C(NCCN2CCOCC2)C(=O)c2cnccc21	10µM*	.	?	-19%	?	.
CC[C@H](C)[C@H](NC(=O)[C@H](Cc1ccc(O)cc1)NC(=O)[C@H](Cc1cnc[nH]1)NC(=O)[C@H](CCCNC(=N)N)NC(=O)[C@H](CC(C)C)NC(=O)[C@H](C)NC(=O)[C@H](CO)NC(=O)[C@H](Cc1ccc(O)cc1)NC(=O)[C@H](Cc1ccc(O)cc1)NC(=O)[C@H](CCCNC(=N)N)NC(=O)[C@H](C)NC(=O)[C@H](CC(C)C)NC(=O)[C@H](CC(=O)O)NC(=O)[C@H](CCC(=O)O)NC(=O)[C@H](C)NC(=O)[C@@H]1CCCN1C(=O)[C@H](C)NC(=O)[C@H](CC(=O)O)NC(=O)[C@H](CCC(=O)O)NC(=O)CNC(=O)[C@@H]1CCCN1C(=O)[C@H](CC(N)=O)NC(=O)[C@H](CC(=O)O)NC(=O)[C@@H]1CCCN1C(=O)[C@H](CCCCN)NC(=O)[C@@H](N)CO)C(=O)N[C@@H](CC(N)=O)C(=O)N[C@@H](CC(C)C)C(=O)N[C@H](C(=O)N[C@H](C(=O)N[C@@H](CCCNC(=N)N)C(=O)N[C@@H](CCC(N)=O)C(=O)N[C@@H](CCCNC(=N)N)C(=O)N[C@@H](Cc1ccc(O)cc1)C(N)=O)[C@@H](C)O)[C@@H](C)CC	-1%	.	.	.	1%	.
Cc1ccc2nc(NNC(=O)c3ccc(S(=O)(=O)N4CCc5ccccc5C4)cc3)sc2c1	-1%	18%	?	-1%	-10%	?
O=c1[nH]c(CCl)nc2cc(-c3ccc(F)cc3)sc12	13µM*	-59%	?	-5%	?	-18%
FC(F)(F)c1cccc(N2CCN(C(=S)NC3CCCC3)CC2)c1	?	10%	?	2%	?	-5%
SMILES	RORgamma inh	a7 integrin act	Chronic BCR inh	Mito fusion yeast	Gal4-VP16 FLuc	uPA surface inh
COc1ccccc1N1CCN(C(=O)c2ccc([N+](=O)[O-])s2)CC1	7.9µM*	-41%	2%	4%	-9%	-4%
O=C(NC(=S)NC1CCCCCC1)c1cncc(Br)c1	3.5µM*	-19%	1%	7%	6.3µM*	-2%
Cc1ccc(Nc2cc(C)nn2-c2nc(C)cc(=O)[nH]2)cc1	0.18µM*	-68%	?	-29%	0.63µM*	-10%
CC(=O)c1ccc(S(=O)(=O)N(C)CCCC(=O)N(C)Cc2c(F)cccc2Cl)cc1	-9%	-38%	12%	8%	5%	-4%
O=[N+]([O-])c1cccc(/C=N\N=C2c3ccccc3-c3ccccc32)c1O	10µM*	-6%	?	?	20µM*	-2%
CCc1cc(C(=O)N/N=C/c2ccc(OC)cc2)c2ccccc2n1	6%	1%	-14%	-1%	-8%	-18%
CC1=NN(c2ccccc2)C(=O)/C1=C/C=C/c1ccccc1	?	-38%	?	21%	18µM*	2%
c1ccc(-c2nc(N3CCN(c4ccccc4)CC3)nc(-n3ccnc3)n2)cc1	13µM*	30%	-8%	12%	16µM*	.
Cc1cc(NC(=O)NC(=O)c2ccccc2NC(=O)C(C)N)ccc1Oc1ncc(Br)cn1 (stereo not given)	.	-12%	.	.	.	-10%
CCC(C)c1ccc(NC(=S)Nc2ccc(OC)cc2C)cc1 (stereo not given)	4%	-5%	?	-6%	?	0%
COc1ccc(C2C(=O)N(C3CCCCC3)CC(=O)N2CCc2ccc(C)cc2)cc1OC (stereo not given)	.	.	-9%	.	.	.
O=C(N/N=C/c1cc(O)ccc1[N+](=O)[O-])c1ccc2c(c1)OCCO2	10µM*	-3%	?	6%	8.9µM*	-10%
CCn1c(SCc2ccccc2)nc2c1c(=O)[nH]c(=O)n2C	?	-8%	2%	11%	-2%	?
CC(C)(C)OC(=O)NC(Cc1ccccc1)C(=O)NC1COC2CC(n3cc(F)c(=O)[nH]c3=O)OC12 (stereo not given)	43%	.	.	.	4%	.
O=C(Cc1nc2ccccc2[nH]1)c1cccc([N+](=O)[O-])c1	-17%	6%	?	10%	-3%	-6%
CCCCC/C=C\C[C@@H](O)/C=C/C=C\CCC(=O)O	4%	.	.	.	-2%	.
Fc1ccc(NC(=S)Nc2ccc(F)c(Cl)c2)cc1Cl	1.8µM*	-59%	?	-1%	-23%	4%
Cc1cccc(NC(=O)c2onc3c2CCCC3)n1	2µM*	-18%	?	-24%	5.6µM*	4µM*
O=C(/C=C/c1ccccc1)NC(=S)N1CCSCC1	7.9µM*	4%	-8%	1%	10µM*	-2%
O=[N+]([O-])c1cccc(S(=O)(=O)Nc2nc3ccccc3nc2Nc2cccc(S(=O)(=O)N3CCCCC3)c2)c1	?	8%	15%	-11%	11µM*	?
COC(=O)[C@@H]1C[C@H]1[C@@H](NC(=O)c1cc(C)on1)c1ccccc1	-23%	1%	.	.	-1%	-3%
CC(C)c1ncc(S(=O)(=O)c2ccc(C(F)(F)F)cn2)c(N)n1	0%	7%	-6%	-1%	3%	10%
